Potency and outcome data for twelve compounds are collected here from PubChem BioAssay (Tox21).

“And” between values parts separate entries of the source, which are not always exact repeats. Identical values can stand only once. Inconclusive results are not listed. Where a structure was tested more than once in an assay, its records may differ in their call. The source made the active and inactive calls. Unless noted, calls come from the whole dose curve; as a rule, active = well fitted curve in the direction sought with a large enough effect in the repeat runs; inconclusive = weak or mixed curves; inactive = no such curve, though single readings can be large; an effect the other way counts as inactive or inconclusive.

Experiment [1] is described as follows: Caspase-3/7 induction in HepG2 cells by small molecules, qHTS assay (AID 1346978). Note: nearly all actives have a fitted effect of over 15% in size. Note: potency is the fitted concentration of half-maximal effect. An outline of the steps:
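Caspase-3/7 induction was measured by Caspase-Glo 3/7 luminescence (30 min, room temperature) after a 17 hr compound exposure of wild-type HepG2 cells seeded at 2,000 per well and pre-incubated 5 hr.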
(Quantitative high-throughput screening tests each substance at several concentrations.)

Experiment [2] in a line: Caspase-3/7 induction in CHO-K1 cells by small molecules, qHTS cell viability counter screen (AID 1346979). Note: nearly all actives have a fitted effect of over 35% in size. Note: potency is the fitted concentration of half-maximal effect. An outline of the steps:
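Seeding: 1,500 CHO-K1 cells/well. Rest: 5hr, 37C. Treatment: compounds in DMSO, 16hr. Read: CellTiter-Fluor, 1hr, fluorescence.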

Experiment [3] is described as follows: Caspase-3/7 induction in CHO-K1 cells by small molecules, qHTS assay (AID 1346980). Note: nearly all actives have a fitted effect of over 15% in size. In outline:
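Luminescent Caspase-Glo 3/7 read (30min, room temperature) quantified apoptosis induction. Cells were wild-type CHO-K1, treated with compound for 17hr at 37 C and 5% CO2.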

Experiment [4] is described as follows: Caspase-3/7 induction in HepG2 cells by small molecules, qHTS cell viability counter screen (AID 1346981). Note: nearly all actives have a fitted effect of over 30% in size. Note: potency is the fitted concentration of half-maximal effect. An outline of the steps: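 CellTiter-Fluor fluorescence measured viability in the same wells used for Caspase-Glo 3/7. HepG2 (wild type) at 2,000 cells/well were pre-incubated 5 hr, dosed, and given reagent at 16 hr, with 1 hr further at 37C.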
Experiment [5] deals with Nuclear receptor subfamily 1 group I member 2 (Homo sapiens) (UniProt O75469). In words: Human pregnane X receptor (PXR) small molecule agonists, qHTS assay (AID 1346982). Note: nearly all actives have a fitted effect of over 35% in size. Note: potency is the fitted concentration of half-maximal effect. In outline:
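Agonist mode: luminescence from ONE-Glo after 24 h compound exposure at 37C in HepG2 cells carrying hPXR-responsive CYP3A4 luciferase, plated in charcoal-stripped serum medium 5 h beforehand.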

Experiment [6] deals with Acetylcholinesterase (Homo sapiens) (UniProt P22303). The experiment is described as follows: Acetylcholinesterase (AChE) small molecule antagonists: enzyme-based qHTS assay (AID 1347397; calls by dose curve; note: nearly all actives have a fitted effect of over 55% in size; note: potency is the fitted concentration of half-maximal effect). Conditions: Potency: AChE enzyme activity inhibition. An outline of the steps:
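Colorimetric DTNB readout of acetylthiocholine hydrolysis, 10 min at room temperature, after 30 min room-temperature exposure of 50 mU/mL recombinant human enzyme to compound; DMSO vehicle control.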

For experiment [7] the target is unchanged. The experiment is described as follows: Acetylcholinesterase (AChE) small molecule antagonists: fluorescence cell-based qHTS assay (AID 1347398; calls by dose curve; note: nearly all actives have a fitted effect of over 50% in size; note: potency is the fitted concentration of half-maximal effect). Conditions: Potency: AChE activity. An outline of the steps: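 Cellular AChE activity read as thiocholine from acetylthiocholine hydrolysis, detected by Thiolite Green fluorescence at 490/520 nm after 40 min at room temperature. Compounds were pre-incubated 30 min at 37 C on adherent SH-SY5Y cells.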

Experiment [8] shares this target. The experiment is described as follows: Acetylcholinesterase (AChE) small molecule antagonists: enzyme-based qHTS assay with human liver microsomes (AID 1347399; calls by dose curve; note: nearly all actives have a fitted effect of over 60% in size). Conditions: Potency: qHTS inhibition. An outline of the steps: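 Recombinant human AChE (50 mU/mL in the enzyme mix) and human liver microsomes (0.25 mg/mL final) were preincubated with compound and NADPH (0.25 mg/mL final) for 30 min at 37 C. Acetylthiocholine/DTNB was then added; thiocholine was read colorimetrically after 10 min at room temperature.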

The target of experiment [9] is Cytochrome P450 2D6 (Homo sapiens) (UniProt P10635). The experiment is described as follows: Cytochrome P450 Family 2 Subfamily D Member 6 (CYP2D6) small molecule antagonists: luciferase reporter qHTS assay (AID 1671196). Note: nearly all actives have a fitted effect of over 50% in size. Note: potency is the fitted concentration of half-maximal effect. In outline:
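CYP2D6 activity was followed as luminescence from its luciferin product after a 1 h NADPH-driven reaction at room temperature. Enzyme-substrate mix and compound were pre-incubated for 10 min, and the signal was read 20 min after adding detection reagent.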

Experiment [10] has as its target Cytochrome P450 2C19 (Homo sapiens) (UniProt P33261). In words: Cytochrome P450 Family 2 Subfamily C Member 19 (CYP2C19) small molecule antagonists: luciferase reporter qHTS assay (AID 1671197). Note: nearly all actives have a fitted effect of over 65% in size. Note: potency is the fitted concentration of half-maximal effect. In outline:
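Compounds were tested on CYP2C19 activity via proluciferin conversion to luciferin. The 37C, 1 h reaction followed NADPH addition; detection reagent stopped it.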
A general note: A reporter such as luciferase makes a cellular process visible.

Experiment [11] addresses Cytochrome P450 2C9 (Homo sapiens) (UniProt P11712). In words: Cytochrome P450 Family 2 Subfamily C Member 9 (CYP2C9) small molecule antagonists: luciferase reporter qHTS assay (AID 1671198). Note: nearly all actives have a fitted effect of over 50% in size. Note: potency is the fitted concentration of half-maximal effect. In outline: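 Enzyme-substrate mix preincubated with compound 10 min at room temperature; reaction started with NADPH regeneration solution, 1 h 37C. Luminescent luciferin product read after 20 min detection reagent.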

The target of experiment [12] is Cytochrome P450 1A2 (Homo sapiens) (UniProt P05177). The experiment is described as follows: Cytochrome P450 Family 1 Subfamily A Member 2 (CYP1A2) small molecule antagonists: luciferase reporter qHTS assay (AID 1671199). Note: nearly all actives have a fitted effect of over 50% in size. Note: potency is the fitted concentration of half-maximal effect. In outline:
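Luminescence from luciferin formed by CYP1A2 from a proluciferin substrate, read 20 min after detection reagent. Compound was pre-incubated 10 min with enzyme-substrate, and reaction started with NADPH regeneration solution for 1 h at room temperature; furafylline control.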

In experiment [13] the target is Voltage-gated inwardly rectifying potassium channel KCNH2 (Homo sapiens) (UniProt Q12809). In words: Human Ether-a-go-go-Related Gene (hERG) channel small molecule antagonists: fluorescence cell-based qHTS assay (AID 1671200). In outline: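 First, 1000 cells per well are seeded and cultured overnight at 37 C. Next, FluxOR II dye is loaded for 1 h at room temperature, protected from light. After 10 more minutes, stimulus is added and fluorescence is read.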
Sequence of Voltage-gated inwardly rectifying potassium channel KCNH2 (Homo sapiens) (Q12809 whole entry, looked up): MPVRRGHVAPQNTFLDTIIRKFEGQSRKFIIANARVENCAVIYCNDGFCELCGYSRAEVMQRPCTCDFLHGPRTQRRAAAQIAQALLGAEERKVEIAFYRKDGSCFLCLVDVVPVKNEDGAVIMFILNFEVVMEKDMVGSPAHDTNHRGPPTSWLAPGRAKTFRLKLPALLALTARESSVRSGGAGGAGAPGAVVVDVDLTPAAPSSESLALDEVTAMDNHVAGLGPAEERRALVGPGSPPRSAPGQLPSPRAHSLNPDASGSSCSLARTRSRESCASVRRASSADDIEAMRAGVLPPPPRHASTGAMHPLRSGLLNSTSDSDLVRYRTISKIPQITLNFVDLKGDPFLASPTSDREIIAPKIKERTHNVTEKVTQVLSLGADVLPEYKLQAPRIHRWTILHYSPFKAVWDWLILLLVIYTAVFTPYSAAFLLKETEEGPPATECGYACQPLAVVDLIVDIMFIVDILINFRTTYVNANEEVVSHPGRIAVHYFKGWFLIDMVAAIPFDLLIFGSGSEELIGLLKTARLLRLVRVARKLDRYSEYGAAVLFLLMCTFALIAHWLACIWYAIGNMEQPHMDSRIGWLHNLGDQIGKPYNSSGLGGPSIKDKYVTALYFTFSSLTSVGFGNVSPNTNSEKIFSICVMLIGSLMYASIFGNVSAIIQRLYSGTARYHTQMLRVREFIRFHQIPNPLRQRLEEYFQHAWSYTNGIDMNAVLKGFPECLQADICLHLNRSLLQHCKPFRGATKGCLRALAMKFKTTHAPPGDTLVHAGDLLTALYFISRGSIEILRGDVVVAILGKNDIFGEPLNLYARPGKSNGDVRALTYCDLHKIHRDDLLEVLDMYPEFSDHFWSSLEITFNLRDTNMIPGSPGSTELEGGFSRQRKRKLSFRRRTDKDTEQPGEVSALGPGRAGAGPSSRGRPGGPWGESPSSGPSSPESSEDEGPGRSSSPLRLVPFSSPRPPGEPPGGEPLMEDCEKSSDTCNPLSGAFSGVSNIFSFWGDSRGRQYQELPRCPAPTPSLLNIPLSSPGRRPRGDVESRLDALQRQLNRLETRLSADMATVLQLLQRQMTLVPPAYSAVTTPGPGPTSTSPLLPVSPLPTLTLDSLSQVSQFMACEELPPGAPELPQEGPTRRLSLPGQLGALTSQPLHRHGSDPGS
For orientation: The hERG channel carries a current that helps repolarise heart muscle cells.

The target of experiment [14] is Acetylcholinesterase (Homo sapiens) (UniProt P22303). In words: Acetylcholinesterase (AChE) small molecule antagonists: colormetric cell-based qHTS assay (AID 1347395; calls by dose curve; note: nearly all actives have a fitted effect of over 30% in size). An outline of the steps: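 Quantitative HTS in attached SH-SY5Y cells: 30 min compound exposure, then 90 min with acetylthiocholine and DTNB at 37 C; colour from thiocholine reports AChE activity.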
Sequence of Acetylcholinesterase (Homo sapiens) (P22303 whole entry, looked up): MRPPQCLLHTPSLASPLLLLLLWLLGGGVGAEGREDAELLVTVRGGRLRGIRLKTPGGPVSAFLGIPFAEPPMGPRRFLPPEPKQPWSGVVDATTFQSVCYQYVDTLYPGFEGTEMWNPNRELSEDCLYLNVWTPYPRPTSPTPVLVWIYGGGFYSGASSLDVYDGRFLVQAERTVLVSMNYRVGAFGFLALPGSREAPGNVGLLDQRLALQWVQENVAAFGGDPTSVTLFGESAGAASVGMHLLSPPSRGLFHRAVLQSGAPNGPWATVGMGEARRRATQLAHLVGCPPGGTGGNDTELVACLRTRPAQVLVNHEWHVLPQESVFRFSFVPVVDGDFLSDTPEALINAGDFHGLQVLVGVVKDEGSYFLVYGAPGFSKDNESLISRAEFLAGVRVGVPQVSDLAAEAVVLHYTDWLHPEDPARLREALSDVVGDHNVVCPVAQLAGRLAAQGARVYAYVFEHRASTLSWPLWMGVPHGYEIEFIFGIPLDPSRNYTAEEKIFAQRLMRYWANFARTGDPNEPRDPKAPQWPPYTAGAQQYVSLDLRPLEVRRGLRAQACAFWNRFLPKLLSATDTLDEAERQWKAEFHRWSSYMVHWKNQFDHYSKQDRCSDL

In experiment [15] the target is Cytochrome P450 3A4 (Homo sapiens) (UniProt P08684). The experiment is described as follows: Cytochrome P450 Family 3 Subfamily A Member 4 (CYP3A4) small molecule antagonists: luciferase reporter qHTS assay (AID 1671201). An outline of the steps: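 Enzyme and proluciferin substrate are mixed with test chemicals for 10 min, then NADPH regeneration system drives turnover for 1 h at room temperature. A detection reagent halts the reaction; luminescence after 20 min gives relative activity.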
Sequence of Cytochrome P450 3A4 (Homo sapiens) (P08684 whole entry, looked up): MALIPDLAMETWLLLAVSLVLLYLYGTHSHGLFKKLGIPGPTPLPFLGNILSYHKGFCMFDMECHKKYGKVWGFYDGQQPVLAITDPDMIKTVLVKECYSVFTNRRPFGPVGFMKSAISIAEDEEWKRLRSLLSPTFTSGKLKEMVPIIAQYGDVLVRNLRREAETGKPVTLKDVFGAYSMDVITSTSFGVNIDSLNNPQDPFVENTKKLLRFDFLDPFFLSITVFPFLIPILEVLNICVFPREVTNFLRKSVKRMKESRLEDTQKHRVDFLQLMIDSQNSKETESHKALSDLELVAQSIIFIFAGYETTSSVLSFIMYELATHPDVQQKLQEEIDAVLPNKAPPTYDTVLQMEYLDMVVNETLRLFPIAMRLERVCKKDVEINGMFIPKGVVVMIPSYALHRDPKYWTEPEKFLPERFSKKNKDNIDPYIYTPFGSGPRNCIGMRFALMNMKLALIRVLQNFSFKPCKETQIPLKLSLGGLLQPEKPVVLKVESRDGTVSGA

In experiment [16] the target is Nuclear receptor subfamily 1 group I member 2 (Homo sapiens) (UniProt O75469). The experiment is described as follows: CYP3A4 induction through human pregnane X receptor (PXR) by small molecules, qHTS assay (AID 1346984). Note: nearly all actives have a fitted effect of over 40% in size. In outline: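 Read-out is luminescence after One-Glo addition, following a 3 hr, 37C incubation with Luciferin-IPA CYP3A4 substrate (3uM final). Before that, compounds were on DPX-2 cells (HepG2 co-transfected with PXR element plus CYP3A4-promoter luciferase) for 24 hr at 37C.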
Sequence of Nuclear receptor subfamily 1 group I member 2 (Homo sapiens) (O75469 whole entry, looked up): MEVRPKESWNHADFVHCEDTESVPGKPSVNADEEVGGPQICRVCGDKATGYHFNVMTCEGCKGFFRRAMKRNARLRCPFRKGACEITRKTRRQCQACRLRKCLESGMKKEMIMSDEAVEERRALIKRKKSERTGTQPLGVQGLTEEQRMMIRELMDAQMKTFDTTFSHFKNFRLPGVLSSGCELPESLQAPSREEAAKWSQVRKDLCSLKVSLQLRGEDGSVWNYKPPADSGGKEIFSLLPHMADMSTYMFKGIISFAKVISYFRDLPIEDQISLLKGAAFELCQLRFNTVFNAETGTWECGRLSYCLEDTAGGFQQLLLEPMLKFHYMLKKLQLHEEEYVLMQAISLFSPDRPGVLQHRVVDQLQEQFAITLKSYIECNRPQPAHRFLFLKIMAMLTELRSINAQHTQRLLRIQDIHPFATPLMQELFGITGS

Experiment [17] has the same target. In words: Human pregnane X receptor (PXR) activation by small molecules, qHTS assay (AID 1346985). Note: nearly all actives have a fitted effect of over 40% in size. An outline of the steps:
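DPX-2 cells (HepG2 co-transfected with a PXR response element and a CYP3A4-promoter luciferase construct) were seeded at 2,000 per well, rested 5 hr at 37C, then exposed to DMSO-dissolved compounds for 24 hr. Activation was read as luciferase luminescence.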

Sequence of Cytochrome P450 2C19 (Homo sapiens) (P33261 whole entry, looked up): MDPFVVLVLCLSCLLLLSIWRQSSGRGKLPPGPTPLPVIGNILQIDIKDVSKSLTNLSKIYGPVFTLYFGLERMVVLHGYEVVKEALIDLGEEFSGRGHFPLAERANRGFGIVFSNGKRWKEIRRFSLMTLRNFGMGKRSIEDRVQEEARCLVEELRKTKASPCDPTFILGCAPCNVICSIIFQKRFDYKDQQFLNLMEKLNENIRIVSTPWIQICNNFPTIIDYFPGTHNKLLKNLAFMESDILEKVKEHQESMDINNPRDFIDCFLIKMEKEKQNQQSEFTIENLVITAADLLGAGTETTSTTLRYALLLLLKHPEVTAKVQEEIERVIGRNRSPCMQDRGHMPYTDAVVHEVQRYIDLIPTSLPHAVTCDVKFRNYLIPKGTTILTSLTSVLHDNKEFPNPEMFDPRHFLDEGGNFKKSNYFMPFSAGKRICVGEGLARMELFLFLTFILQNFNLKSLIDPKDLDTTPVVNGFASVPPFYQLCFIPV
Sequence of Cytochrome P450 1A2 (Homo sapiens) (P05177 whole entry, looked up): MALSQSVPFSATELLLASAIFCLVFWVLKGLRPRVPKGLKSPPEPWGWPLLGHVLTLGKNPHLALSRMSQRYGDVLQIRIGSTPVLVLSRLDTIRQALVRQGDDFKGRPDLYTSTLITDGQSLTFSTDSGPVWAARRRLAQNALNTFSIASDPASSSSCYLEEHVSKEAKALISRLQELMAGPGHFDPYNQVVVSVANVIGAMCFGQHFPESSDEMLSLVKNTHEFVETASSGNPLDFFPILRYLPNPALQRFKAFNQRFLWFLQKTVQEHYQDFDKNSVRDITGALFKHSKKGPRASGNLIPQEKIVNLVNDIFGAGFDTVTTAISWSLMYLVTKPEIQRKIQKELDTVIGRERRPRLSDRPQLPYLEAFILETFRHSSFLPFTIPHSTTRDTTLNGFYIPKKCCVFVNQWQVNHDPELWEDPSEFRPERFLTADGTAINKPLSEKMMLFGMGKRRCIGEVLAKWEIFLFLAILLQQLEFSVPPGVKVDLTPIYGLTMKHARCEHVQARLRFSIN
Sequence of Cytochrome P450 2C9 (Homo sapiens) (P11712 whole entry, looked up): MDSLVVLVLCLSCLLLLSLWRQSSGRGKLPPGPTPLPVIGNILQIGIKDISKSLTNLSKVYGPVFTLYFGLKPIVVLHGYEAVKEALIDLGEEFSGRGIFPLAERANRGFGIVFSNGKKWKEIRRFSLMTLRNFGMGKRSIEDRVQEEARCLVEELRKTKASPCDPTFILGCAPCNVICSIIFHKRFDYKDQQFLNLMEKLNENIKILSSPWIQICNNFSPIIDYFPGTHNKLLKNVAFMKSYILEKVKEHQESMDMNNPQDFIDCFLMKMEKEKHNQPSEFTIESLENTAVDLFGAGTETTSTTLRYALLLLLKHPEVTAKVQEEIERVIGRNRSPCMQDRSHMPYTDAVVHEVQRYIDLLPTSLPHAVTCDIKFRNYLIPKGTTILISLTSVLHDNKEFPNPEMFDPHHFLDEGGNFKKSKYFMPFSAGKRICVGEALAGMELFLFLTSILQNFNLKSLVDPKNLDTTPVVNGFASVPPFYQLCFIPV
Sequence of Cytochrome P450 2D6 (Homo sapiens) (P10635 whole entry, looked up): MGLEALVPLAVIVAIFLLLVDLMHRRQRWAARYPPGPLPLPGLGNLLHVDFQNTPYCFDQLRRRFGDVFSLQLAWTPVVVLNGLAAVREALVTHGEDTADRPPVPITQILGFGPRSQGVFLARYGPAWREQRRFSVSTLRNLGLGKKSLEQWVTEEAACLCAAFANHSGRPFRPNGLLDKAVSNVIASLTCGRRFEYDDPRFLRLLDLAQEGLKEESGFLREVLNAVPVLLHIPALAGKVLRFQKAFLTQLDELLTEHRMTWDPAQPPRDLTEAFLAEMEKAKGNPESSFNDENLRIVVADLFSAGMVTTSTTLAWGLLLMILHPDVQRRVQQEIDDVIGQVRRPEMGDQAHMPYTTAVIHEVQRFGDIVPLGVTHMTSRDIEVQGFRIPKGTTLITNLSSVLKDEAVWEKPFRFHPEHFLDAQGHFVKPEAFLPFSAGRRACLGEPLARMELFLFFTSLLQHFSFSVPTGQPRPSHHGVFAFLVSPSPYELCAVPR

Turning to `O=[N+]([O-])c1cccc2ccccc12`, the Potency result in experiment [1], in experiment [2], in [3], in [4], in [5] and in experiment [6] was “inactive” in each case. The Potency entry in [7], in experiment [8], in experiment [9], in [10], in experiment [11] and in [13] was “inactive” throughout. Further, in experiment [12], the Potency is 3.17 µM (active) and 3.99 µM (active).
For the compound `O=[N+]([O-])c1ccc(O)c([N+](=O)[O-])c1`, the Potency entry in experiment [1], in experiment [3], in experiment [5], in experiment [14], in experiment [6] and in [7] was “inactive” in each case. Further, the Potency result in experiment [8], in [9], in experiment [10], in experiment [12] and in [13] was “inactive” each time. For the same compound, the Potency in experiment [2] was 48.8 µM (active) and 54.5 µM (active); in experiment [4], 54.7 µM (active) and 61.1 µM (active); in experiment [11], 63.5 µM (active) and 39.9 µM (active).
With `c1ccc(-c2cccc(-c3ccccc3)c2)cc1`, the Potency result in experiment [1], in experiment [2], in experiment [3], in experiment [4], in experiment [14] and in experiment [6] was “inactive” each time. The Potency entry in experiment [7], in experiment [8], in experiment [9], in experiment [13] and in experiment [15] was “inactive” in each case. Besides, the Potency was 61.8 µM (active) and 27.3 µM (active) in experiment [5]; 20.2 µM (active) and 8.94 µM (active) in experiment [10]; 28.6 µM (active) and 31.7 µM (active) in experiment [11]; 5.7 µM (active) and 5.64 µM (active) in experiment [12].
Regarding `Nc1cccnc1`, the Potency entry in [1], in experiment [2], in experiment [3], in experiment [4], in experiment [5] and in experiment [14] was “inactive” throughout. Also, the Potency entry in [6], in experiment [7], in experiment [8], in [9], in experiment [11] and in experiment [12] was “inactive” each time. The Potency entry in experiment [13] and in experiment [15] was “inactive” in each case. Further, the Potency in experiment [10] is 71 µM (active).
Regarding `OCC(O)CO`, the Potency entry in experiment [1], in [2], in experiment [3], in [4], in experiment [5] and in [14] was “inactive” throughout. In addition, the Potency result in [6], in experiment [7], in experiment [8], in [9], in experiment [10] and in experiment [11] was “inactive” in each case. The Potency result in experiment [12], in [13] and in experiment [15] was “inactive” throughout. Moreover, the outcome in experiment [16] and in experiment [17] was inactive.
With `C=CCc1ccc(OC)cc1`, the Potency result in experiment [1], in [2], in experiment [3], in experiment [4], in experiment [5] and in experiment [6] was “inactive” in each case. For the same compound, the Potency result in experiment [7], in experiment [8], in [10], in experiment [11] and in experiment [13] was “inactive” throughout. Besides, the Potency in experiment [9] is 5.47 µM (active) and inactive.
As for `CCCCNC(=O)n1c(NC(=O)OC)nc2ccccc21`, the Potency in experiment [1] is 6.08 µM (active) and inactive; in experiment [2], 30.6 µM (active); in [5], 60.8 µM (active); in experiment [10] it was 79.3 µM (active); in [12], 25.1 µM (active) and 28.3 µM (active). The Potency entry in experiment [3], in experiment [4], in experiment [6], in experiment [7], in [8] and in [9] was “inactive” throughout. Further, the Potency entry in experiment [13] and in [15] was “inactive” each time.
On to `CCCCN(CCCC)N=O`, for which the Potency result in [1], in experiment [2], in experiment [3], in [4], in [5] and in [14] was “inactive” throughout. Also, the Potency result in experiment [8], in experiment [9], in experiment [11], in experiment [12] and in experiment [13] was “inactive” each time. Moreover, the Potency in experiment [6] was 34.1 µM (active) and inactive; in experiment [7] it was 12.1 µM (active) and inactive; in experiment [10], 60.7 µM (active) and inactive.
As to `CCC(CC)Nc1c([N+](=O)[O-])cc(C)c(C)c1[N+](=O)[O-]`, the Potency result in [1], in experiment [2], in experiment [3], in [4], in experiment [14] and in [6] was “inactive” throughout. Further, the Potency entry in experiment [7], in [8], in experiment [9] and in experiment [13] was “inactive” in each case. The Potency was 61.9 µM (active) and inactive in experiment [5]; 36.1 µM (active) and 10 µM (active) in experiment [10]; 32.1 µM (active) and 25.2 µM (active) in experiment [11]; 28.6 µM (active) and 17.8 µM (active) in [12].
For `CC(C)(C)c1ccccc1O`, the Potency result in experiment [1], in [2], in experiment [3], in [4], in [5] and in experiment [14] was “inactive” each time. The Potency entry in experiment [6], in experiment [7], in [8], in experiment [9], in [10] and in experiment [11] was “inactive” each time. For the same compound, the Potency entry in experiment [13] and in experiment [15] was “inactive” each time.
Consider `CC(C)=CC1C(C(=O)OCc2coc(Cc3ccccc3)c2)C1(C)C` (centres undefined), for which the Potency result in experiment [1], in [2], in experiment [3], in experiment [4], in experiment [14] and in experiment [6] was “inactive” throughout. Besides, the Potency entry in experiment [7], in [8], in experiment [9] and in [13] was “inactive” in each case. Besides, the Potency is 24.3 µM (active) in experiment [5]; 8.95 µM (active) and 6.32 µM (active) in experiment [10]; 7.98 µM (active) and 3.55 µM (active) in experiment [11]; 28.2 µM (active) in experiment [12].
For `Cc1cc(C)cc(C)c1`, the Potency result in experiment [1], in experiment [2], in experiment [3], in [4], in [5] and in experiment [14] was “inactive” each time. Moreover, the Potency result in experiment [6], in experiment [7], in experiment [8], in experiment [9], in [10] and in [11] was “inactive” in each case. Further, the Potency result in experiment [12] and in experiment [13] was “inactive” each time.
